According to PMC4336329 (PLoS ONE, 2015):
In all, about 310,000 compounds went through this assay and about 14,000 (4.5%) showed an effect of 50% or more. The effect is printed as a negative number. Shown is part of a subset that was picked to be rich in strong results.

target: human ether-à-go-go-related gene (hERG) potassium channel (human, UniProt Q12809); assay: primary screen, population patch clamp on CHO cells stably expressing hERG; higher = less effect of the substance
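Also: peak tail current of the secondary pulse compared with the same well before compound.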

Sequence of human ether-à-go-go-related gene (hERG) potassium channel (Q12809 whole entry, looked up): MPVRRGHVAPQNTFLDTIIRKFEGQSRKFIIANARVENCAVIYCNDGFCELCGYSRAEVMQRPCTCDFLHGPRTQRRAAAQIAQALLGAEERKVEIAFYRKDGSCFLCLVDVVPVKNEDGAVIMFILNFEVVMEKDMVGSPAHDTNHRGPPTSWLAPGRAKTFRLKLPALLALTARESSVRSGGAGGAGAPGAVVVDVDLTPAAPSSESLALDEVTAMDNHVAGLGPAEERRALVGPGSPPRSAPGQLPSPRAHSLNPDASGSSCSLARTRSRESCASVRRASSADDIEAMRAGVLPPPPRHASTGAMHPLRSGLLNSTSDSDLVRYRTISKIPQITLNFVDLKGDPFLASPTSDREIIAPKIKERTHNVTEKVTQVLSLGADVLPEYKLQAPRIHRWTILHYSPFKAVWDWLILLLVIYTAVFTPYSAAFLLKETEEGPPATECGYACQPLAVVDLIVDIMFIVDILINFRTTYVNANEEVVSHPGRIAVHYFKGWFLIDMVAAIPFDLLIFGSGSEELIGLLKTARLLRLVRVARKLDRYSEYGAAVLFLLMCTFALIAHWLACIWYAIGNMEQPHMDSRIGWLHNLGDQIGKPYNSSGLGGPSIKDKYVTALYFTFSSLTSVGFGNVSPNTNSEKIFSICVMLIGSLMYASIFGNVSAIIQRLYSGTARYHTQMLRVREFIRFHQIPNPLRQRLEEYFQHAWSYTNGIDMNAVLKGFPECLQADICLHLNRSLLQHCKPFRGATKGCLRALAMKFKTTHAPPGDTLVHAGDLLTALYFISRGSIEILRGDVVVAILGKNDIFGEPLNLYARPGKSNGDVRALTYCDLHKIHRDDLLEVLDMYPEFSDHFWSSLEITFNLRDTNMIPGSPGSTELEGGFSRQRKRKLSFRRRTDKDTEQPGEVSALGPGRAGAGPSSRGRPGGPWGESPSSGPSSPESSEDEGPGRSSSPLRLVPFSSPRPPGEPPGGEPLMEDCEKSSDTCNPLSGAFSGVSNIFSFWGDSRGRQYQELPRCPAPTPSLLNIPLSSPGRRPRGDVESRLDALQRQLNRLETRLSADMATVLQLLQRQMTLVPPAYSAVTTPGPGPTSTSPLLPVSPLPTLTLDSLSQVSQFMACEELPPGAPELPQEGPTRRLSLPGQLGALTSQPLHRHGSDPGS

SMILES | hERG current change (%, negative = inhibition) at 10uM [%]
CCCCc1ncc(CN2CCC(CC3CCCCO3)(C(=O)OCC)CC2)[nH]1 (centres unmarked) | -45
CCOC(=O)c1c(NC(=O)c2ccc(Br)o2)sc2c1CCCC2 | -9.78
CCC(=O)Nc1ccc(N2CCN(C(=O)c3ccccc3C)CC2)cc1 | 0.168
Cc1c(Cc2ccccc2)c(=O)oc2cc(OCC(=O)NCC(O)c3ccccc3)ccc12 (centres unmarked) | 28.7
COc1cc(C=O)ccc1OCc1ccncc1 | 16.5
O=C(CN1C(=O)c2ccccc2C1=O)Nc1ccccc1 | -0.118
C=CCNC(=O)c1cc(-c2ccc(Br)cc2)on1 | 1.88
O=C(c1ccco1)N1CCCN(Cc2nc(-c3ccc4c(c3)OCO4)no2)CC1 | -46.1
COc1ccc(C(=O)C2CCCN(Cc3c(O)cccc3OC)C2)cc1OC (centres unmarked) | -63.1
[O-][Cl+3]([O-])([O-])[O-].c1ccc(C[n+]2ccccc2)cc1 | -3.58
Cc1ccc(CNC(=O)CNS(=O)(=O)c2ccc3nc(C)sc3c2)cc1 | -64.6
O=C(CSc1nc(-c2ccc(F)cc2)cs1)N1CCc2ccccc21 | -1.23
Cc1noc(C)c1S(=O)(=O)N1CCC(C(=O)c2ccccc2)CC1 | -43
CC(C)c1ccc(NC(=O)C2C3C=CC4(O3)C2C(=O)N(CCN2CCOCC2)C4C(=O)NC2CCCCC2)cc1 (centres unmarked) | 15.3
CCN1C(=O)c2ccccc2S(=O)(=O)c2ccc(C(=O)NCC(OC)OC)cc21 | 6.16
C=CCNc1nc(C2(C)CC3(CC(C)OC3=O)C(=O)O2)cs1 (centres unmarked) | -4.86
C=CCNC(=S)NCC1COc2ccccc2O1 (centres unmarked) | 19.6
COc1ccc(CNC(=O)CCn2nc(C)c3c(C)n(-c4ccccc4)nc3c2=O)c(OC)c1 | 11.8
Cc1c(C(=O)NCc2ccccn2)sc2nc(-c3ccccc3)cn12 | -18.6
CCOc1nc(NCCN2CCOCC2)nc(Nc2ccc([N+](=O)[O-])cc2)n1 | -93.1
Cc1cc(NCc2ccccn2)n2nc(C)c(-c3ccc(Cl)cc3)c2n1 | 14.2
COc1cc(CN2CCN(CCc3ccccc3)C(CCO)C2)cc(OC)c1 (centres unmarked) | -63.5
Cc1ccc(C2=NOC(C)(c3nnc(Cc4ccccc4)o3)C2)cc1 (centres unmarked) | -15.2

SMILES | hERG current change (%, negative = inhibition) at 10uM [%]
COc1cc(OC)cc(-c2cc3nc(C)c(CCC(=O)Nc4nc(C)cs4)c(C)n3n2)c1 | 10
CCOc1ccc(-n2c(Cc3ccccc3)nnc2SCc2c(C)noc2C)cc1 | -74.1
COc1ccc(OCCOC(=O)c2nc3nccc(C)n3n2)cc1 | -3.15
O=[N+]([O-])c1cc(-c2nnc(Nc3ccccc3)c3ccccc23)ccc1N1CCOCC1 | -26.3
CCC(C)NC(=O)CSC1=Nc2ccccc2C2=NC(c3ccccc3)C(=O)N12 (centres unmarked) | -55.3
Cc1nc2c(C)cccn2c(=O)c1NC(=O)COc1ccccc1 | -12.1
N#Cc1ccc(CSc2nnc(-c3cccnc3)n2-c2ccccc2)cc1 | -71.2
O=C(CCNC(=O)c1ccc([N+](=O)[O-])cc1)Nc1nccs1 | 1.93
CCOC(=O)N1CCC(NC(=O)CSCc2nc(-c3cccc(OC)c3)oc2C)CC1 | -17.6
COC(=O)c1cc2sc(Cl)cc2n1CC(=O)Nc1ccc(OC)c(OC)c1OC | -68.9
COc1cccc(NC(=O)c2cccnc2)c1 | 11.2
CCC1CCCCN1CCCNC(=O)c1ccc2c(c1)NC(=O)CS2 (centres unmarked) | 4.27
CN(C/C=C/c1ccccc1)C1CCCCC1 | -21.7
Cc1cccc(N(Cc2ccccc2)C(=O)c2ccc(F)c(S(=O)(=O)N3CCOCC3)c2)c1 | -50.5
CCN(CC)c1cc(C)c2cc(NC(=O)CNC(C)=O)ccc2n1 | -11.3
CCn1c(SCC(=O)c2c[nH]c3ccccc23)nc2cc(S(=O)(=O)N3CCOCC3)ccc21 | 9.49
CN(C1CCCC1)C1CCN(C(=S)Nc2cc(F)cc(F)c2)CC1 | -42
O=C(CCCCn1c(=O)[nH]c2ccsc2c1=O)NCC1CCCO1 (centres unmarked) | 4.17
COc1ccc(N2CCN(C(=O)CSc3nnc4c5cc(C)ccc5n(C)c4n3)CC2)cc1 | -13.9
CCCc1[nH]n(-c2ccc([N+](=O)[O-])cc2)c(=O)c1C=NCCN1CCNCC1 | -47.1
O=C(NCC(=O)N1CCCCCC1)c1ccc(OC(F)F)cc1 | -11.3
C=CCc1cccc2cc(C(=O)NC)c(=O)oc12 | -5.8
Cc1ccccc1NCc1ccccc1O.Cl | -0.966

SMILES | hERG current change (%, negative = inhibition) at 10uM [%]
COc1cccc(C(=O)N(C)CC(=O)Nc2ccc(F)c(F)c2F)c1 | 11.4
CC(C)NC(=O)c1cc(-c2cccs2)on1 | -4.89
O=C1C(NS(=O)(=O)c2ccc(Cl)cc2)=C(N2CCCCC2)C(=O)c2ccccc21 | -13.3
Cc1cc(C)cc(N(CC(=O)Nc2ccc(C)cc2Cl)S(=O)(=O)c2c(C)[nH]c(=O)[nH]c2=O)c1 | -7.63
COc1nc(NCCN2CCOCC2)nc(Nc2ccc([N+](=O)[O-])cc2)n1 | -50.7
COc1ccc(CCNC(=O)CSCC(=O)Nc2ccccc2)cc1OC | 17.8
O=C(NCCC1=CCCCC1)C1CCN(Cc2cnn(-c3ccccc3)c2-n2cccc2)CC1 | -51.8
CCCOc1cccc(C2C(C(=O)c3cc4ccccc4o3)=C(O)C(=O)N2c2cc(C)on2)c1 (centres unmarked) | -7.72
Cc1ccc(CNC(=O)CNS(=O)(=O)c2ccc(Br)s2)cc1 | -0.279
O=C(NCc1ccccc1)C1CCN(S(=O)(=O)c2cc([N+](=O)[O-])ccc2Cl)CC1 | -7.61
CC(=O)NC(CC(=O)N1CCN(C(C)=O)CC1)c1ccccc1 (centres unmarked) | 27
CCC(=O)NC(NC(=S)Nc1ccc(S(N)(=O)=O)cc1)C(Cl)(Cl)Cl (centres unmarked) | -1.3
Cc1noc(C(=O)Nc2ccc(F)c(Cl)c2)c1Cl | 8.86
Cc1sc(N)c(C(=O)c2ccccc2)c1C | 9.41
Cc1cccc(N2CCN(C(=O)c3ccc4c(c3)NC(=O)C(CSCc3cccc(F)c3)N4)CC2)c1C (centres unmarked) | 15.9
COc1ccccc1CN(C(=O)CNC(=O)c1ccco1)C(C(=O)NCC1CCCO1)c1ccccc1 (centres unmarked) | 10
O=C(NCc1ccc2c(c1)OCO2)c1cc2ccccc2oc1=O | 12
O=S(=O)(NC(=NC1CCCCC1)c1ccccc1F)c1ccccc1 | 10.4
COc1cc(NC(=O)CSCc2ccccc2)c(C(=O)O)cc1OC | 11.2
CCOc1[nH]n(-c2ccccc2)c(=O)c1C=NCc1cccnc1 | -48.8
Nc1ncnc2c1ncn2C1O[C@H](CO)[C@@H](O)[C@@H]1O (some centres unmarked) | -8.74
CNC(=O)C(Sc1nc(C)nc2c1oc1ccccc12)C(C)=O (centres unmarked) | 2.63
COC(=O)[C@@]1(Cc2ccc(F)cc2)[C@H]2c3cc(C(=O)N4CCCC4)n(CCc4ccccn4)c3C[C@H]2CN1C(=O)c1ccccc1 | -64.1

SMILES | hERG current change (%, negative = inhibition) at 10uM [%]
COc1ccccc1NC(=O)C1=C(C)Nc2nnnn2C1c1ccncc1 (centres unmarked) | -12.4
Cc1cccc(NC(=O)c2sc(NC(=O)c3ccco3)c(C#N)c2C)c1C | 5.79
O=C(CCC(=O)N1CCN(c2ccccc2F)CC1)c1ccc(F)cc1 | -35.4
C/C(=N\NC(=O)c1ccc(Cl)c(Cl)c1)c1cccc(NC(=O)C(C)C)c1 | 1.91
CC(C)(C)[C@H]1C=C(C(=O)O)O[C@@H](OCCCCO)C1 | 6.41
CCOC(=O)C1CCN(C(=O)C(=O)Nc2ccc3nc4n(c(=O)c3c2)CCCCC4)CC1 | 1.99
COC(=O)c1ccc(CN2CCCCC2)cc1 | 1.45
COc1ccc(NC(=O)CSc2nnc(CNc3ccc(C)cc3)n2C)cc1 | 25.2
CCC1CCCCN1C(=O)NC(=O)c1ccccc1 (centres unmarked) | 30.3
O=C(Nc1ccnn1C1CCN(Cc2cccc(OCCO)c2)CC1)c1cccc(F)c1 | -12.3
COc1ccc2oc(=O)cc(CN3CCN(Cc4ccc(OC)c(OC)c4OC)CC3)c2c1 | -39.7
O.c1ccc2c(CN3CCN(C4CCCCC4)CC3)c[nH]c2c1 | -18.2
Cl.OC(COCC1COc2ccccc2O1)CN1CCN(c2ccccc2F)CC1 (centres unmarked) | -58.9
CCOC(=O)c1ccc(CS(=O)c2ccc(Cl)cc2)o1 (centres unmarked) | -3.47
CCOc1cc(Cl)c(S(=O)(=O)NCCCn2ccnc2)cc1Cl | -48.9
CC(=O)Nc1cc(C(=O)N2CCCC2)ccc1Sc1ccc(C)cc1 | -30.5
CN1C(C(=O)NCc2ccc(OC(F)(F)F)cc2)CC2Cn3c(nc4cc(Cl)c(Cl)cc43)C21 (centres unmarked) | -77.9
Cc1ccc(C)c(N2CCN(CCCNC(=O)CCC(=O)N3CCOc4ccc(Cl)cc43)CC2)c1 | -55.9
COc1ccccc1CNc1ncc(-c2ccc(F)cc2)n1C.O=C(O)C(=O)O | -62
CN(c1ccccc1)S(=O)(=O)c1cccc(NC(=O)c2ccc(=O)[nH]c2)c1 | -11.7
CC(=O)c1ccccc1OCC(O)CN1CCN(c2ccccn2)CC1.Cl (centres unmarked) | -39
CN(Cc1nccs1)C(=O)C1CCC(=O)N(CCc2cccc(F)c2)C1 (centres unmarked) | -12.4
O=C(COC(=O)Cc1cn2ccsc2n1)Nc1nc2ccccc2s1 | 8.88
